# In the supplement of paper PMC7156485:
# ± gives the standard deviation of the averaged measurements.
# Assays:
# Conditions in all cases: concentration: 10 µM; 24 h
# HCC1569 [1] = experiment: cell number relative to DMSO (% of DMSO); higher = more cells (less growth inhibition / toxicity)
# In short: (§1)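 HCC1569 and TDF cells were seeded at 800 per well in 384-well plates in RPMI with 10% FBS and treated with compounds at 10 µM for 24 h at 37 °C, in triplicate. After fixation in 3.7% formaldehyde, cells were stained with a rabbit anti-H1.0 antibody, an AlexaFluor 647 secondary and DAPI, and six fields per well were imaged at ×10. H1.0 nuclear intensity or cell number is given as percent of the plate control, using the median of replicates, with HCC1569 values smoothed for positional effects.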
# TDF [2] = experiment: as above
# In short: as §1
# TDF [3] = experiment: H1.0 immunofluorescence intensity relative to DMSO (% of DMSO); higher = stronger H1.0 induction, active = 120 or more
# In short: as §1
# HCC1569 [4] = experiment: H1.0 immunofluorescence intensity relative to DMSO (% of DMSO); higher = stronger H1.0 induction, active = 140 or more
# In short: as §1
# 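Throughout, for H1.0 immunofluorescence intensity relative to DMSO: TDF is a line of transformed human dermal fibroblasts of mesenchymal origin.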
# 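Throughout, for cell number relative to DMSO: TDF denotes transformed human dermal fibroblasts of mesenchymal origin.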
SMILES,cell number (HCC1569 [1]),cell number (TDF [2]),H1.0 immunofluorescence intensity (TDF [3]),H1.0 immunofluorescence intensity (HCC1569 [4])
CC(C)(C=O)Cc1cc(C(C)(C)C)c(O)c(C(C)(C)C)c1,109,106,92 (inactive),97.1 (inactive)
"CCCCCC#CCC#CCC#CCC#CCCCC(=O)O [5,8,11,14-Eicosatetraynoic acid]",105,86.7,93.3 (inactive),103 (inactive)
CNCCNS(=O)(=O)c1cccc2cnccc12.Cl.Cl [H-8 dihydrochloride],105,101,91.8 (inactive),77.5 (inactive)
CC1(C)NC(=O)N(c2ccc([N+](=O)[O-])c(C(F)(F)F)c2)C1=O [Nilutamide],101,91,98.9 (inactive),100 (inactive)
Cl.O=S(=O)(c1cccc2cnccc12)N1CCCNCC1,100,93.8,92.4 (inactive),92.7 (inactive)
CCCCCC=CCC1OC1C=CC(O)CC=CCCCC(=O)O (stereo unspecified) [Hepoxilin A3],107,102,93.8 (inactive),100 (inactive)
CCCCCC=CCC=CCC=CC=CC(O)CCCC(=O)O (racemic),101,93,109 (inactive),102 (inactive)
O=C(Nc1ccc(-c2cn[nH]c2)cc1)C1COc2ccccc2O1 (stereo unspecified) [Rho Kinase Inhibitor V],107,109,87.7 (inactive),101 (inactive)
Br.Br.N=C(N)SCCN [2-(2-Aminoethyl)isothiourea dihydrobromide],99.2,85.8,96.9 (inactive),99.7 (inactive)
Cc1ncc([N+](=O)[O-])n1CCO [Metronidazole],102,104,99.3 (inactive),99.3 (inactive)
COc1ccc(-c2cc(=O)c3c(OC)c(OC)c(OC)cc3o2)cc1OC [Sinensetine],101,99.8,93.9 (inactive),93.6 (inactive)
CC(C)(S)[C@H](N)C(=O)O [L-Penicillamine],100,102,98.5 (inactive),90.8 (inactive)
O=C(NC(NC(=S)Nc1ccc(F)c([N+](=O)[O-])c1)C(Cl)(Cl)Cl)C(c1ccccc1)c1ccccc1 (stereo unspecified),58.2,58.3,108 (inactive),190 (active)
O=[N+]([O-])c1cccc2c(Br)[nH]nc12 [3-Bromo-7-nitroindazole],116,113,103 (inactive),91.9 (inactive)
Cc1ccc(C(=O)Nc2ccc(S(=O)(=O)[O-])c3cc(S(=O)(=O)[O-])cc(S(=O)(=O)[O-])c23)cc1NC(=O)c1cccc(NC(=O)Nc2cccc(C(=O)Nc3cc(C(=O)Nc4ccc(S(=O)(=O)[O-])c5cc(S(=O)(=O)[O-])cc(S(=O)(=O)[O-])c45)ccc3C)c2)c1.[Na+].[Na+].[Na+].[Na+].[Na+].[Na+] [Suramin hexasodium],101,101,98.5 (inactive),102 (inactive)
Cn1cnc([N+](=O)[O-])c1Sc1ncnc2nc[nH]c12 [Azathioprine],99.15 ± 0.87,101.8 ± 0.74,94.9 (inactive),97.6 (inactive)
CCCNC(C)C(=O)Nc1ccccc1C.Cl (stereo unspecified) [Prilocaine hydrochloride],103,107,86.9 (inactive),96.2 (inactive)
Cn1c(=O)c2c(ncn2Cc2ccc(C(C)(C)C)cc2)n(C)c1=O,81.6,71.4,106 (inactive),154 (active)
c1ccc(-c2ccc(C(c3ccccc3)n3ccnc3)cc2)cc1 (stereo unspecified) [Bifonazole],101,98.2,86.2 (inactive),122 (inactive)
Cl.Oc1ccc(Nc2nc(-c3ccc(Cl)cc3)cs2)cc1 [Sphingosine Kinase Inhibitor],69.3,75.1,110 (inactive),193 (active)
CC(OC1OCCN(Cc2nc(=O)[nH][nH]2)C1c1ccc(F)cc1)c1cc(C(F)(F)F)cc(C(F)(F)F)c1 (stereo unspecified) [Aprepitant],101,96.8,99.3 (inactive),107 (inactive)
CN(C)CCOC(C)(c1ccccc1)c1ccccn1.O=C(O)CCC(=O)O (stereo unspecified) [Doxylamine succinate],99.5,101,97.5 (inactive),87.7 (inactive)
COc1c2c(nc3ccccc13)OC(C(C)(O)CO)C2 (stereo unspecified) [Dubinidine],102 ± 7.2,104 ± 5.6,96.1 (inactive),106 (inactive)
N=c1nc(N2CCCCC2)cc(N)n1O [Minoxidil],99.9 ± 3.1,105 ± 3.1,92 (inactive),103 (inactive)
